Experimental data taken from PubChem BioAssay.
The source made the active and inactive calls. Unless noted, how the calls were made is not given here.

Assays:
[1] = HepG2 liver cancer cell viability effects, profiling panel, resazurin fluorescence, 24 h, PK04 Diversity Set (AID 1172); conditions: higher = more signal
[2] = basal S. cerevisiae growth modulation, no modifier, primary screen, OD600, strain BY4716, 24 h, basal condition (AID 1173); conditions: OD600, 24 h, higher = more signal, called active from +8 up or from −8 down
[3] = MM1S myeloma cell viability, profiling panel, resazurin fluorescence, basal, 24 h, PK04 Diversity Set (AID 1174); conditions: higher = more signal, called active from +8 up or from −8 down;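 further: MM1S multiple myeloma cell line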
[4] = molecular target: Dihydroorotate dehydrogenase (quinone), mitochondrial (Plasmodium falciparum (isolate 3D7)) (UniProt Q08210); test: PfDHODH enzyme inhibitors, primary screen, biochemical, C-terminal His tag, absorbance 600 nm (AID 1175); conditions: DCIP absorbance 600 nm, higher = more signal, called active from +8 up or from −8 down;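 further: recombinant parasite enzyme with a five histidine tag at its C terminus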
[5] = P. aeruginosa biofilm formation inhibitors, primary screen, strain PAO1, LB-PBS medium, absorbance 600 nm (AID 1176); conditions: P. aeruginosa PAO1 growth/biofilm, A600, 12 h; higher = more signal
[6] = S. cerevisiae RM11-1a growth modifiers, primary screen, strain RM11-1a, OD600, basal, 24 h (AID 1177); conditions: OD600, 24 h, higher = more signal, called active from +8 up or from −8 down;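 further: cultures grown under basal conditions with no added stressor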
[7] = E. coli acrAB mutant growth effects, primary screen, E. coli filamentation inducers, strain DRC39, OD650, 24 h (AID 1178); conditions: higher = more signal, called active from +8 up or from −8 down;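 further: growth measured as culture turbidity by optical density at 650 nm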
[8] = E. coli acrAB mutant growth effects, primary screen, E. coli filamentation inducers, strain DRC39, OD650, 48 h (AID 1179);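 further: screen aims at cell division blockers that make cells filament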; conditions: E. coli DRC39 delta-acrAB growth, higher = more signal, called active from +8 up or from −8 down
[9] = RPMI8226 myeloma cell viability, profiling panel, resazurin fluorescence, basal, 24 h, PK04 Diversity Set (AID 1180); conditions: higher = more signal;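 further: RPMI8826 multiple myeloma cell line at 5000 cells per well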
[10] = molecular target: E3 ubiquitin-protein ligase XIAP (Homo sapiens) (UniProt P98170); test: XIAP binders, primary screen, biophysical, small-molecule microarray, fluorescence 635 nm (AID 1181); conditions: small-molecule microarray binding, higher = more signal;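 further: score merges 667 nm emission and signal to noise over triplicate slides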
[11] = system: XIP peptide (Xip251-270) binding; test: small-molecule binders of XIP peptide, primary screen, biochemical, small-molecule microarray, fluorescence 635/667 nm, 0.1 µg/mL protein (AID 1182); conditions: fluorescent protein binding, 635 nm, higher = more signal, called active from +8 up or from −8 down
[12] = system: XIP peptide (Xip251-270); test: small-molecule binders of XIP peptide, primary screen, biochemical, small-molecule microarray, fluorescence 635/667 nm, 0.5 µg/mL protein (AID 1183); conditions: small-molecule microarray binding, fluorescence 635 nm; higher = more signal
[13] = Plasmodium falciparum growth inhibition, primary screen, strain 3D7, DAPI fluorescence, 100 nL (AID 1184);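 further: parasites grown inside human red blood cells in medium with human serum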; conditions: P. falciparum 3D7 growth, 3 d, higher = more signal
[14] = molecular target: Homeobox protein Hox-A13 (Mus musculus) (UniProt Q62424); test: inhibitors of HoxA13-DNA binding, primary screen, biochemical, fluorescence polarization, labeled oligonucleotide (AID 1185); conditions: 15 min, higher = more signal, called active from +8 up or from −8 down
Sequence of Homeobox protein Hox-A13 (Mus musculus) (Q62424 whole entry, looked up): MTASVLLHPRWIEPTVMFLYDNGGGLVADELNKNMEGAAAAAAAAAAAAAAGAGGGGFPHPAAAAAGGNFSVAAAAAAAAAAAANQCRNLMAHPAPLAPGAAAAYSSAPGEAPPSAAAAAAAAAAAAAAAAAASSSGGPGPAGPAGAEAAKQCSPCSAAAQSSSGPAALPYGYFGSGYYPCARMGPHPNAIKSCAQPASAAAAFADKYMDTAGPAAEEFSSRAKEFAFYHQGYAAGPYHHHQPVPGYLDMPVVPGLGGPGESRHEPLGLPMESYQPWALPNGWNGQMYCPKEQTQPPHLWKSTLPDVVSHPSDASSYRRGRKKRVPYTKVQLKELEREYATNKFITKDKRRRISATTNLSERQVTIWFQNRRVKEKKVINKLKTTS

Sequence of E3 ubiquitin-protein ligase XIAP (Homo sapiens) (P98170 whole entry, looked up): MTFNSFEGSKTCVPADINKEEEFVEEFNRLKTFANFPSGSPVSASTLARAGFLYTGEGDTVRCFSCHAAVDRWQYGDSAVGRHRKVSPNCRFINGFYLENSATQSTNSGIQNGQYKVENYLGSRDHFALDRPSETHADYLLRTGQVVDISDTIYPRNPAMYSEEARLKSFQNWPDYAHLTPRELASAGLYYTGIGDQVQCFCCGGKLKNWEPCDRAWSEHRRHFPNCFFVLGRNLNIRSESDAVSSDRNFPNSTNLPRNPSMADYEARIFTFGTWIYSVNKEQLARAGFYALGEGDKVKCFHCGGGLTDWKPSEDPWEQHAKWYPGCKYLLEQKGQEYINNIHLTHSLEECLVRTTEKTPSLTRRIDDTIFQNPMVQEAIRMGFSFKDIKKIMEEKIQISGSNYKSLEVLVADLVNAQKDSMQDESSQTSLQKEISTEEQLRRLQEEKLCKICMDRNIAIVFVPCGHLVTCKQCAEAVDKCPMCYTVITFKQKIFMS
Sequence of Dihydroorotate dehydrogenase (quinone), mitochondrial (Plasmodium falciparum (isolate 3D7)) (Q08210 whole entry, looked up): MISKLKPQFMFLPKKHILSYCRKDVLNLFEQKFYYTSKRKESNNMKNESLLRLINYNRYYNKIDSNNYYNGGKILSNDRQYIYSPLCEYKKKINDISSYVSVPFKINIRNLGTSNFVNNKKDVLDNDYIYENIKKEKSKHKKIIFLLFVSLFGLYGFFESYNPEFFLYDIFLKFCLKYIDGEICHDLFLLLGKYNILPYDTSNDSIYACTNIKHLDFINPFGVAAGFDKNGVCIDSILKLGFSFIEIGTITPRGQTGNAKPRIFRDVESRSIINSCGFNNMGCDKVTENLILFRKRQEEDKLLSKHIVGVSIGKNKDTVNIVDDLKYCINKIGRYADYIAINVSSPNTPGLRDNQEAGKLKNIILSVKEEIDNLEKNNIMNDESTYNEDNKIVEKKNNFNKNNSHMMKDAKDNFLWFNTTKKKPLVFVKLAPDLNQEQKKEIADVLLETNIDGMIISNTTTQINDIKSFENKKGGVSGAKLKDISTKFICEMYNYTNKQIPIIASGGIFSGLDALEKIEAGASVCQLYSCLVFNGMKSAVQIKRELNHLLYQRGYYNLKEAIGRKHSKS

SMILES	z-score [1]	z-score [2]	z-score [3]	composite z-score [4]	z-score [5]	z-score [6]	z-score [7]	z-score [8]	z-score [9]	composite z-score [10]	composite z-score [11]	composite z-score [12]	z-score [13]	z-score [14]
COC(=O)[C@H](C)NC(=O)CCC1CC(OC(=O)NCc2ccc3c(c2)OCO3)CC2(CCCC(COC(=O)NCCc3ccc(Cl)cc3)O2)O1 (some centres undefined)	0.388	0.515 (inactive)	-0.682 (inactive)	0.0925 (inactive)	-0.965 (inactive)	0.88 (inactive)	0.616 (inactive)	-0.729 (inactive)	0.0968	-0.0559	0.0239 (inactive)	0.375	-1.97	-5.07 (inactive)
CO[C@H]1COC(=O)[C@H](CCSC)NC(=O)CC=C[C@@H](C)[C@H](OC)COC(=O)[C@@H](OCc2ccccc2)C=C[C@@H]1C	0.81	-0.41 (inactive)	-0.059 (inactive)	-0.611 (inactive)	-1.38 (inactive)	-0.208 (inactive)	0.345 (inactive)	0.238 (inactive)	0.519	-0.0965	2.65 (inactive)	0.358	-0.772	-1.29 (inactive)
CC(C)=NOC(C)CN1CCCCc2nc(C)c(C)cc21 (centres undefined)	-0.724	0.0416 (inactive)	-0.408 (inactive)	-0.241 (inactive)	0.547 (inactive)	0.113 (inactive)	0.668 (inactive)	-0.562 (inactive)	-0.491	0.111	-0.203 (inactive)	0.208	1.35	-1.28 (inactive)
CCOC(=O)[C@H](CC(C)C)NC(=O)CCC1CC(OC(=O)NCc2ccc3c(c2)OCO3)CC2(CCCC(COC(=O)NCCOC)O2)O1 (some centres undefined)	1.22	-0.383 (inactive)	0.982 (inactive)	-0.617 (inactive)	-0.516 (inactive)	0.418 (inactive)	0.214 (inactive)	-1.31 (inactive)	0.912	-0.0784	0.685 (inactive)	0.0552	-1.99	-5.34 (inactive)
CC(C)=NOC(C)CN1CCCc2nc(C)c(C)cc21 (centres undefined)	-0.249	-0.211 (inactive)	-0.0014 (inactive)	0.787 (inactive)	0.854 (inactive)	-0.0702 (inactive)	0.0251 (inactive)	-0.726 (inactive)	-0.572	-0.0676	2.19 (inactive)	0.522	-0.225	-8.04 (active)
CC(C)CON=C1C[C@@H](O)[C@@H](O)[C@@H]2[C@@H]3C(=O)N(Cc4ccc5c(c4)OCO5)C(=O)[C@@H]3CC[C@@H]12	0.344	0.793 (inactive)	0.61 (inactive)	0.0312 (inactive)	-0.249 (inactive)	0.64 (inactive)	0.146 (inactive)	-0.563 (inactive)	-0.0253	-0.102	-0.263 (inactive)	-0.266	-0.721	-0.441 (inactive)
CCc1cc2c(nc1CC)CCN(CCC(C)=NO[C@@H]1O[C@H](COC(C)=O)[C@@H](OC(C)=O)[C@H](OC(C)=O)[C@H]1OC(C)=O)C2	-0.11	-0.334 (inactive)	0.164 (inactive)	-2.7 (inactive)	-0.585 (inactive)	-0.567 (inactive)	-1.25 (inactive)	-1.82 (inactive)	-0.387	0.0825	2.93 (inactive)	0.719	-1.62	-4.79 (inactive)
CC(C)CON=C1[C@H]2CCn3c(=O)n(C)c(=O)n3[C@H]2[C@H](O)[C@@H]2O[C@H]12	-0.423	0.0789 (inactive)	0.0226 (inactive)	-0.764 (inactive)	-0.425 (inactive)	-0.353 (inactive)	-0.0374 (inactive)	-0.0718 (inactive)	-0.347	-0.117	-0.12 (inactive)	0.245	1.43	0.322 (inactive)
CCc1cc2c(nc1CC)CCN(CCC(C)=NOCC[C@@H]1C=C[C@H](OC(C)=O)[C@@H](COC(C)=O)O1)C2	0.0383	0.859 (inactive)	-0.123 (inactive)	0.903 (inactive)	0.122 (inactive)	1.23 (inactive)	-0.157 (inactive)	-1.33 (inactive)	0.154	-0.212	-0.0297 (inactive)	0.45	-0.876	-5.38 (inactive)
COc1ccc(O[C@H]2C=C[C@@H](C#Cc3ccccc3)O[C@@H]2CO)cc1	0.124	-10.4 (active)	-1.24 (inactive)	-0.759 (inactive)	0.0372 (inactive)	-0.76 (inactive)	0.633 (inactive)	0.14 (inactive)	-0.021	-0.0412	-0.727 (inactive)	0.266	0.284	-3.22 (inactive)
C=CC[C@@H]1C=C[C@H](ON=CC[C@@H]2C=C[C@H](OC(C)=O)[C@@H](COC(C)=O)O2)[C@@H](CO)O1	0.083	0.365 (inactive)	-1.23 (inactive)	-0.84 (inactive)	-0.242 (inactive)	0.879 (inactive)	0.879 (inactive)	0.984 (inactive)	-0.687	-0.158	0.571 (inactive)	0.749	0.422	-0.273 (inactive)
CC1(C)O[C@H]2O[C@H]([C@H](O)CON=C3[C@H]4CCn5c(=O)n(-c6ccccc6)c(=O)n5[C@H]4[C@H](O)[C@@H]4O[C@H]34)[C@H](O)[C@H]2O1	-0.294	-0.139 (inactive)	0.159 (inactive)	-0.327 (inactive)	0.593 (inactive)	-0.894 (inactive)	0.483 (inactive)	-0.516 (inactive)	0.343	-0.0767	0.469 (inactive)	-0.0051	-0.511	-0.437 (inactive)
COc1ccc(O[C@H]2C=C[C@@H](c3ccccc3)O[C@@H]2CON=C2c3cc(OC)ccc3O[C@H](c3cccc(OC)c3)[C@H]2O)cc1	-0.568	0.311 (inactive)	-0.89 (inactive)	0.586 (inactive)	1.53 (inactive)	0.041 (inactive)	0.779 (inactive)	-0.824 (inactive)	-0.387	-0.206	-0.167 (inactive)	-0.338	0.106	1.67 (inactive)
O=C1CCCC=C1C(O)C1CCCCC1 (centres undefined)	-0.075	-0.143 (inactive)	-0.254 (inactive)	-1.76 (inactive)	-0.458 (inactive)	-0.647 (inactive)	0.342 (inactive)	0.456 (inactive)	0.289	-0.242	-0.459 (inactive)	-0.11	0.247	-0.0768 (inactive)
CC(C)CON=C1C[C@@H](O)[C@@H](O)[C@@H]2[C@@H]3C(=O)N(C(C)(C)C)C(=O)[C@@H]3CC[C@@H]12	-0.685	-0.322 (inactive)	0.4 (inactive)	-1.88 (inactive)	0.295 (inactive)	-0.492 (inactive)	0.796 (inactive)	-1.13 (inactive)	-0.463	-0.277	0.0494 (inactive)	-0.295	-1.62	-0.298 (inactive)
CCN1C(=O)[C@H]2[C@H]3[C@H](O)[C@H](O)CC(=NOCC[C@@H]4C=C[C@H](OC(C)=O)[C@@H](COC(C)=O)O4)[C@@H]3CC[C@H]2C1=O	-1.02	0.508 (inactive)	-1.85 (inactive)	-0.666 (inactive)	1.22 (inactive)	-0.183 (inactive)	0.178 (inactive)	-0.0655 (inactive)	-1.05	0.134	0.607 (inactive)	0.529	0.145	-1.8 (inactive)
COc1ccc(OC[C@@H](CO)OC)cc1	-0.279	0.0175 (inactive)	-0.143 (inactive)	-0.591 (inactive)	-0.364 (inactive)	-0.334 (inactive)	0.293 (inactive)	0.178 (inactive)	0.421	-0.0344	0.617 (inactive)	-0.317	1.62	-0.0261 (inactive)
CC(=O)OC[C@H]1O[C@H](CC=NO[C@@H](C)c2cn([C@H](CO)Cc3ccccc3)nn2)C=C[C@@H]1OC(C)=O	-0.462	-0.305 (inactive)	0.0157 (inactive)	-2.87 (inactive)	-0.88 (inactive)	-0.793 (inactive)	-0.645 (inactive)	-1.36 (inactive)	0.205	-0.434	-0.0018 (inactive)	0.361	-1.13	-0.583 (inactive)
O=C1[C@H]2[C@H]3[C@H](O)[C@H](O)CC(=NO[C@@H]4O[C@H](CO)[C@@H](O)[C@H](O)[C@H]4O)[C@H]3CC[C@H]2C(=O)N1c1ccc(F)cc1F	0.487	0.191 (inactive)	-0.141 (inactive)	-1.08 (inactive)	-0.377 (inactive)	-0.638 (inactive)	0.166 (inactive)	-0.196 (inactive)	0.371	0.394	0.391 (inactive)	0.502	-0.652	-7.01 (inactive)
Cc1cc2c(nc1C)CCCCN2CC(O)CN1CCCc2nc(-c3ccc(Br)cc3)ccc21 (centres undefined)	-0.225	-0.849 (inactive)	-1.51 (inactive)	0.667 (inactive)	0.38 (inactive)	0.919 (inactive)	0.608 (inactive)	0.348 (inactive)	-1.48	0.131	-0.0362 (inactive)	0.0985	0.528	-4.77 (inactive)
C=CC[C@@H]1C=C[C@H](ON=C[C@@H](NS(=O)(=O)c2ccc(C)cc2)[C@H](C)C=CCC(=O)OC)[C@@H](CO)O1	-0.71	0.071 (inactive)	-0.681 (inactive)	-0.383 (inactive)	0.0525 (inactive)	-0.0257 (inactive)	-0.251 (inactive)	0.119 (inactive)	-0.422	-0.231	0.278 (inactive)	0.463	-0.174	-4.66 (inactive)
